Source: PubChem BioAssay AID1117319 (Southern Research Institute, 2015)
Several values for one entry are separate records, joined by “and”; a condition that tells them apart may be missing. Equal values may be shown once. Among all 260,000 compounds or so, about 1,500 (0.58%) were called active. About 5% were inconclusive and are not listed.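 How the source made its calls: active means inhibition above a set limit at one or more doses, reproduced on every date tested; inconclusive means results disagree between test dates, or hit never tested in dose response; inactive means the rest.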 Not all results are given here. Measured potencies and affinities stand elsewhere.

molecular target: Virion infectivity factor (Human immunodeficiency virus type 1 group M subtype B (isolate BH10)) + Virion infectivity factor (Human immunodeficiency virus type 1 group M subtype B (isolate BRU/LAI)) + Virion infectivity factor (Human immunodeficiency virus type 1 group M subtype B (isolate PCV12)) + Virion infectivity factor (Human immunodeficiency virus type 1 group M subtype B (isolate HXB2)) + DNA dC->dU-editing enzyme APOBEC-3G (Homo sapiens) (UniProt P69720+P69721+P69722+P69723+Q9HC16); experiment: inhibitors of Vif binding to APOBEC3G peptide, primary screen, biochemical, TR-FRET, GST-Vif 1-94, biotin-A3G peptide, dose response retest (AID 1117319); details: hits give high values;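 further: Vif residues 1-94 fused to GST binding biotinylated APOBEC3G peptide 110-148; 0% = full assay without inhibitor and 100% = GST in place of GST-Vif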

inhibition, inactive:
CNC(=S)N1CCN(c2ccc(Cl)c(Cl)c2)CC1 1.98%, O=C1CSC(c2ccc(Cl)c(Cl)c2)N1c1nccs1 (stereo unspecified) 2.94%, CN(C)C(=O)c1ccc(NC(=O)CSc2nnc(-c3ccc4c(c3)OCO4)o2)cc1 1.62%, C/C(=N\Nc1ccc(F)cc1)c1ccc(N2CCOCC2)c(F)c1 6.07%, CC(=O)c1ccc(NC(=O)c2cnsn2)cc1 4.53%, CCN(CC)C(=O)[C@H]1C[C@H](CC(=O)NCCc2ccccn2)C(=O)N2CCc3c([nH]c4cc(CCC(=O)N(C)C)ccc34)[C@]12C 17.5%, CCNC(=S)N/N=C/c1c(C)nn(-c2cccc(Cl)c2)c1Cl 5.39%, CC(=O)C1=C(C)OC(N)=C(C#N)C1c1cc2cc(C)c(C)cc2nc1Cl (stereo unspecified) 9.71%, CC(=O)C1=C(C)OC(N)=C(C#N)C1c1cc2cccc(C)c2nc1Cl (stereo unspecified) -1.1%, COc1ccc2nc(NC(=O)C3CCN(C(=O)c4ccc(F)cc4)CC3)sc2c1 -12.6%, CCc1oc(C(=O)OC)cc1CSC(=N)N -0.44%, Cc1cc2ccccn2c1C(=O)c1nc(NCc2ccccc2)ncc1Cl -3.29%, COc1cccc(C(=O)OCC(=O)Nc2ccc3c(c2)OCCO3)c1 -5.71%, CSc1ncccc1C(=O)OCC(=O)NC(=O)NCCC(C)C -2.12%, O=C(NCC(c1cccs1)N1CCOCC1)c1ccc(Br)o1 (stereo unspecified) 22.6%, CC(=O)Nc1ccc(S(=O)(=O)Nc2nccs2)cc1 -1.8%, COc1ccc(-c2nnc(Nc3ccc(S(=O)(=O)Nc4nccs4)cc3)c3ccccc23)cc1 12.6%, COC(=O)[C@H](C)NC(=O)Nc1ccccc1C(F)(F)F 8.61%, CNC(=O)C12CCC(C)(c3nc4cc(C)c(C)cc4nc31)C2(C)C (stereo unspecified) 2.01%, CCOC(=O)C1CCN(Cc2cnc(Oc3ccc(C(C)(C)C)cc3)s2)CC1 28.3%, CCOC(=O)C1CCN(Cc2cnc(Oc3ccc(N)cc3)s2)CC1 3.48%, Cc1cc(CNC(=O)CCc2nnc(CCCCc3ccccc3)o2)nn1C -5.35%, CN(C)c1ccc(C(=O)c2ccc(O)cc2O)cc1 -0.42%, Cc1ccc(-c2cc(Cc3ccc(N(C)C)cc3)c(=O)[nH]n2)cc1 -0.03%, O=C(Nc1ccc(Cl)cc1)C(c1ccccc1)N(CCO)CCO (stereo unspecified) -1.42%, COC(=O)c1ccc(CSc2nnc(-c3ccccc3)n2C)o1 2.37%, O=C(O)c1ccc(C(=O)c2cc([N+](=O)[O-])cc([N+](=O)[O-])c2)cc1 -9.99%, O=C(O)c1ccc(S(=O)(=O)c2ccccc2C(=O)O)c([N+](=O)[O-])c1 -4.06%, Cc1cc(C(=O)Nc2ccccc2Cc2ccccc2)no1 -1.05%, Cc1sc(NC(=O)c2cccs2)c(C(=O)OC(C)C)c1C 2.47%, CCOC(=O)c1c(NC(=O)c2cccs2)sc(C)c1CC -1.19%, O=C(O)/C(=C/c1ccc(Cl)c([N+](=O)[O-])c1)c1ccc(S(=O)(=O)N2CCCCC2)s1 19.6%, COc1c(C)cc(C(=O)C2CCCN(C(=O)c3cc(C)nc(C)n3)C2)cc1C (stereo unspecified) -12.6%, CCc1cccc(NC(=O)CN(C)S(=O)(=O)c2cccc3cccnc23)c1 5.83%, COc1c(O)cc2c(c1O)C(=O)CC(c1ccccc1)O2 (stereo unspecified) 2.35%, COc1cc(O)c(CCO)c2c1C(=O)C[C@@H](C)O2 1.87%, O=C(NCc1cccnc1)c1ccc(CS(=O)(=O)Cc2ccc(Cl)cc2)o1 21.4%, CCc1cccc(NC(=O)C2CCN(S(=O)(=O)c3c(C)noc3C)CC2)c1 -1.11%, Cc1noc(C)c1S(=O)(=O)N1CCC(C(=O)NC2CCN(Cc3ccccc3)CC2)CC1 28.3%, CCCCn1c(SCC(=O)c2ccc(OCC)cc2)nc2cc(S(N)(=O)=O)ccc21 3.73%, CN1CC(=O)N(CC(=O)Nc2ccc(Cl)c(C(F)(F)F)c2)C1=O -5.66%, COc1ccc(NC(=O)CCCCCN2C(=O)CCC2=O)cc1Cl -2.09%, O[C@H]1C[C@H](c2ccccc2)N(CC2CCCCC2)C[C@@H]1n1cc(C2CC2)nn1 -3.24%, Cc1ccc(C)c(N(C(=O)Cn2nnc3ccccc32)C(C(=O)NCc2ccco2)c2ccncc2)c1 (stereo unspecified) -2.7%, Cc1ccccc1N(C(=O)Cn1nnc2ccccc21)C(C(=O)NCc1ccco1)c1ccncc1 (stereo unspecified) -7.73% and -2.99%, CC(C)Oc1ccc(N2CC(C(=O)Nc3ccccc3C(=O)NC3CC3)CC2=O)cc1 (stereo unspecified) -13%, Cc1ccc2[nH]c(=O)c(C3=NN(C(=O)CCC(=O)O)C(c4cccs4)C3)c(-c3ccccc3)c2c1 (stereo unspecified) 2.41%, COC(=O)C(CC(=O)c1ccc(Cl)cc1)c1ccc(C(C)C)cc1 (stereo unspecified) 10.5%, O=C(CCCl)N(Cc1nc2ccccc2c(=O)[nH]1)Cc1cccs1 -7.06%, CC(C)NC(=O)N(Cc1ccccc1)Cc1cccs1 -1.49%, CN(CC(=O)Nc1cccc(F)c1)C(=O)c1ccccc1OCCOc1ccccc1 2.96%, O=C(NNC(=O)c1ccccc1C(=O)O)c1cc2ccccc2o1 19%, O=C(NNC(=O)c1cc2ccccc2o1)c1ccc(F)cc1 -2.65%, C=CCNC(=O)c1ccc(-c2ccc([N+](=O)[O-])cc2)o1 16.1%, CC(=O)Nc1ccc(NC(=O)c2ccc(-c3ccc([N+](=O)[O-])cc3)o2)cc1 -7.43%, CC1CCN(c2ccccc2NC(=S)NC(=O)C(C)(C)C)CC1 -4.59%, COc1ccc2c(CC(=O)NNC(=O)c3cccs3)coc2c1 5.01%, CCCC(C(=O)NC(C)(C)C)N(Cc1ccccc1)C(=O)c1snc(C(N)=O)c1N (stereo unspecified) 3.36%, Cc1nn(Cc2ccc(Cl)cc2Cl)c(C)c1NC(=O)c1nn(C)cc1Cl -2.6%, O=C(CCc1ccccc1)Nc1ccc(NS(=O)(=O)c2ccccc2)cc1 0.68%, Cc1c[n+]([O-])cc(C)c1[N+](=O)[O-] -3.91%, O=C(CCN1CCN(CCO)CC1)Nc1ccc(OCc2ccccc2)cc1 -0.21%, c1cc2c(cc1CN1CCOCC1)OCO2 11.3%, CC1(C)CC(=O)C2=C(C1)NCN(Cc1ccccc1)C2 0.39%, O=C(OCC(=O)N1CCCC1)c1c2c(nc3ccccc13)CCCCC2 -4.27%, NNC(=O)C1C(O)CCC2CN3CCc4c([nH]c5ccccc45)C3CC21 (stereo unspecified) -9.7%, C[C@@H]1ON(C)[C@H]2C[C@H]3c4[nH]c5ccccc5c4CCN3C[C@@H]12 -1.4%, Cc1ccnc(NS(=O)(=O)c2cc([N+](=O)[O-])ccc2C)c1 -2.19%, Brc1cccc(-c2nnco2)c1 -2.5%, Cc1ccc(C2=N/C(=C\c3ccc(F)cc3)C(=O)N2)cc1 -3.34%, COc1ccc(/C=C2\N=C(c3ccccc3Cl)NC2=O)cc1 3.99%, O=c1/c(=C/c2ccco2)sc2n1CN(c1cccc(Br)c1)CN=2 32.9%, O=C(CCc1nc2ccccc2c(=O)[nH]1)OCc1ccc(-c2ccccc2)cc1 -13.5%, CCc1ccc2c(c1)C(=O)CCC2 -0.54%, O=C(CN1CCCCC1)NCCNC(=O)CN1CCCCC1 -5.6%, Cc1ccc2c(c1)c1c3n2CCN(C(=O)C2CC2)C3CCC1 (stereo unspecified) 14.1%, Cc1ccc2c(c1)c1c3n2CCN(C(=O)CN2CCN(C)CC2)C3CCC1 (stereo unspecified) -1.2%, COC(=O)c1ccc2c(c1)SC1=C(CCCC1=O)N2 20.1%, CNCc1ccccc1OCc1ccc(F)cc1 -4.9%, CCC(C)[C@@H](C(=O)Nc1ccc(OC)c(OC)c1)N1Cc2ccccc2C1=O (stereo partly specified) 3.88%, CC(C(=O)Nc1ccc2c(c1)OCCO2)N1Cc2ccccc2C1=O (stereo unspecified) 7.84%, N#C/C(C(N)=O)=C1/CCc2ccccc2N1 -2.65%, N#CC(C(N)=O)=C1CCC2(CC1)OCCCCO2 3.27%, C[C@@H]1CCCCO[C@H](CN(C)Cc2ccc(C(F)(F)F)cc2)[C@@H](C)CN([C@H](C)CO)C(=O)c2cc(NS(=O)(=O)c3cn(C)cn3)ccc2O1 -0.57%, Cc1noc(C)c1S(=O)(=O)Nc1ccc2c(c1)C(=O)N([C@@H](C)CO)C[C@@H](C)[C@@H](CN(C)CC1CCCCC1)OCCCC[C@@H](C)O2 2.32%, CCOC(=O)c1c(C)nc(C)c(C(=O)OCC)c1-c1cccc(N)c1 -1.65%, CC(C)n1c(SCC(=O)Nc2nc3ccccc3s2)nc2c1c(=O)n(C)c(=O)n2C 10.6%, NS(=O)(=O)c1cc(Br)c2c(c1)S(=O)(=O)NCN2 -0.53%, CCOC(=O)N1CCC(N(CCN(C)C)C(=S)Nc2cccc(Cl)c2C)CC1 -1.98%, Cc1ccc(N2NC(=O)/C(=C/c3ccc(-c4ccc(Cl)c(C(=O)O)c4)o3)C2=O)cc1 0.99%, O=C1NN(c2ccccc2)C(=O)/C1=C/c1ccc(-c2ccc(Cl)c(C(=O)O)c2)o1 -2.97%
